{"source": "paper PMC7862700", "about": "“An all-to-all approach to the identification of sequence-specific readers for epigenetic DNA modifications on cytosine”", "assay_in_all_cases": "DAPPL (digital affinity profiling via proximity ligation, sequencing); 10 mM Tris-HCl pH 7.5, 50 mM NaCl, 1 mM DTT, 4% glycerol, room temperature, 30 min; GST-TFs on glutathione beads, 16-mer random dsDNA library, 0.1% formaldehyde crosslink after washing; high values mean tight binding", "conditions_in_all_cases": "protein: recombinant; tags: N-terminal GST; dsDNA, one strand shown", "key": {"FLI1": {"target": "T1, FLI1 (Homo sapiens, UniProt Q01543 1-452)", "T1 sequence": "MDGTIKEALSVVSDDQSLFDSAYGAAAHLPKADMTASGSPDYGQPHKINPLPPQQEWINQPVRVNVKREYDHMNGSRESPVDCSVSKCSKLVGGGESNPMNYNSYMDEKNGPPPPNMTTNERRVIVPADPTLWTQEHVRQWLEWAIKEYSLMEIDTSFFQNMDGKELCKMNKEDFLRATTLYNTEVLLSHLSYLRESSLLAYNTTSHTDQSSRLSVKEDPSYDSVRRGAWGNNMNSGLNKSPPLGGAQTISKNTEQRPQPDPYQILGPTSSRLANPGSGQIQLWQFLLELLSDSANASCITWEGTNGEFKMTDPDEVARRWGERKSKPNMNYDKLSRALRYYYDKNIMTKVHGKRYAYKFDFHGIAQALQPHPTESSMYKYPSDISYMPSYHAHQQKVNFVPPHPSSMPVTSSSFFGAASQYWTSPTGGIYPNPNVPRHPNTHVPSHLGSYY", "procedure,_shortened": "(§1)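 Human transcription factors were made in yeast as GST fusions, captured on glutathione beads and barcoded with DNA. With a tag-only sample included, the pool was incubated with 200 nmole of a random double-stranded 16-mer DNA library in Tris/NaCl/DTT/glycerol buffer at room temperature for 30 min, then crosslinked with 0.1% formaldehyde after washing, ligated by proximity, amplified and sequenced. For binding signal, each hexamer's read frequency for a factor is divided by its frequency for the tag-only sample.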"}, "ELK1": {"target": "T2, ELK1 (Homo sapiens, UniProt P19419 1-428)", "T2 sequence": "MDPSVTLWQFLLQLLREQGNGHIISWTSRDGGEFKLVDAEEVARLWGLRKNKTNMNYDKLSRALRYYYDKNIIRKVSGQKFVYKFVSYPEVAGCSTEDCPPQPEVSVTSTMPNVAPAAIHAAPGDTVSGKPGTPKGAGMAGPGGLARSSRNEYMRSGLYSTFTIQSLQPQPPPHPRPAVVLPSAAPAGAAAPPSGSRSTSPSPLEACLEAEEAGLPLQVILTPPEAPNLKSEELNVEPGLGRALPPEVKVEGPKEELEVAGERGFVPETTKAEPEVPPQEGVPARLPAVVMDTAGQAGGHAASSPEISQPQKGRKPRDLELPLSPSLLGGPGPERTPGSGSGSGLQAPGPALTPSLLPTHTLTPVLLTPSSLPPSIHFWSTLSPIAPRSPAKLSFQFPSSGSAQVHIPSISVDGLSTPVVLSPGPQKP", "procedure,_shortened": "as §1"}, "GABPA": {"target": "T3, GABPA (Homo sapiens, UniProt Q06546 1-454)", "T3 sequence": "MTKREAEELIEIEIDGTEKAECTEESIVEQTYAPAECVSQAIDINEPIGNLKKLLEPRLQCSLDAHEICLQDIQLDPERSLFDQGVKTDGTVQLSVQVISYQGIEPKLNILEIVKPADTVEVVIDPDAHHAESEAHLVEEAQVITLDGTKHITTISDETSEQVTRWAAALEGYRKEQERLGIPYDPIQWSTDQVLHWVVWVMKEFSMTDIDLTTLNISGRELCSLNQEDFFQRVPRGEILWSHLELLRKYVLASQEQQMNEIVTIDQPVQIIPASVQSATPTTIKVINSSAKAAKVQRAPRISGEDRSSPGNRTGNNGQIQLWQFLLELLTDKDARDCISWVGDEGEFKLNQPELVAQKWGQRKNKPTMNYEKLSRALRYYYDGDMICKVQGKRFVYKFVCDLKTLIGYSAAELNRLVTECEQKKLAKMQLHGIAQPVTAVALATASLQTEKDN", "procedure,_shortened": "as §1"}, "ERG": {"target": "T4, ERG (Homo sapiens, UniProt P11308 1-479)", "T4 sequence": "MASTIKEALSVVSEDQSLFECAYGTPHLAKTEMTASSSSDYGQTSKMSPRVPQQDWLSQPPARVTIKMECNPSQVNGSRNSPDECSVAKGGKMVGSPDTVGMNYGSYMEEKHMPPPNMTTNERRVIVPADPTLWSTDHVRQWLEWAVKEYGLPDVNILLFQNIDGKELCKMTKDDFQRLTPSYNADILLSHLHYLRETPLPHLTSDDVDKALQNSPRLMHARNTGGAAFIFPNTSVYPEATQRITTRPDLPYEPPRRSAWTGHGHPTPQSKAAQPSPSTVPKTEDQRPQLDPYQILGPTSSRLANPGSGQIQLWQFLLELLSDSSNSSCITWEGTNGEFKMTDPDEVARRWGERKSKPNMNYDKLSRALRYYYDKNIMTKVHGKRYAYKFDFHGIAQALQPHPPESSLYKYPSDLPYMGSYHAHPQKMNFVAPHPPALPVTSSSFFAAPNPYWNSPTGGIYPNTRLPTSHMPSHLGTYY", "procedure,_shortened": "as §1"}, "ELF1": {"target": "ELF1 (Homo sapiens, UniProt P32519 1-619)", "sequence (P32519 whole entry)": "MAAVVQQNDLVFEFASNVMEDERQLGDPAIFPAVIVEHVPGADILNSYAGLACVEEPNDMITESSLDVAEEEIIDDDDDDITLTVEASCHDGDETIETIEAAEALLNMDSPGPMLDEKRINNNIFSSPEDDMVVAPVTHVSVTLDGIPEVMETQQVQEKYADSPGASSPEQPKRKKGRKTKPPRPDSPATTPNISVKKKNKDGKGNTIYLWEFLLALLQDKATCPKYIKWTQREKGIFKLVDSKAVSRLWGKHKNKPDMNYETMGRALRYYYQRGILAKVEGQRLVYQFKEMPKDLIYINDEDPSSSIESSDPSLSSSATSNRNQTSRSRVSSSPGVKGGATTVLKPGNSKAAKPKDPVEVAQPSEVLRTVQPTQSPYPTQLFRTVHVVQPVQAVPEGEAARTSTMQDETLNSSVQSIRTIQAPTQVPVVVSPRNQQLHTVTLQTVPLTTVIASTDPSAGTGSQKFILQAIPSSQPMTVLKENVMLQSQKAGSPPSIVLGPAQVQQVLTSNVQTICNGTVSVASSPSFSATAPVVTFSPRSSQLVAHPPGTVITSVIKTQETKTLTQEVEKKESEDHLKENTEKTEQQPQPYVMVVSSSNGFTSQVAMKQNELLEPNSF", "procedure,_shortened": "as §1"}, "EHF": {"target": "T5, EHF (Homo sapiens, UniProt Q9NZC4 1-300)", "T5 sequence": "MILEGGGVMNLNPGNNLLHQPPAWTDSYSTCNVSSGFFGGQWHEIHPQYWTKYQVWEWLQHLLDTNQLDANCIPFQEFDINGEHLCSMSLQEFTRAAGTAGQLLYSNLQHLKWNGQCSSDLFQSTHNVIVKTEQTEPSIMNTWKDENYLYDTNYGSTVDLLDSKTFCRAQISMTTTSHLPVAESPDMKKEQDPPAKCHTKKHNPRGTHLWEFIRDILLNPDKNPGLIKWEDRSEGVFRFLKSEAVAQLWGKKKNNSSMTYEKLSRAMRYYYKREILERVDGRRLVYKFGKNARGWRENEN", "procedure,_shortened": "as §1"}, "SPI1": {"target": "SPI1 (Homo sapiens, UniProt P17947 1-270)", "procedure,_shortened": "as §1"}, "SPIB": {"target": "SPIB (Homo sapiens, UniProt Q01892 1-262)", "sequence (Q01892 whole entry)": "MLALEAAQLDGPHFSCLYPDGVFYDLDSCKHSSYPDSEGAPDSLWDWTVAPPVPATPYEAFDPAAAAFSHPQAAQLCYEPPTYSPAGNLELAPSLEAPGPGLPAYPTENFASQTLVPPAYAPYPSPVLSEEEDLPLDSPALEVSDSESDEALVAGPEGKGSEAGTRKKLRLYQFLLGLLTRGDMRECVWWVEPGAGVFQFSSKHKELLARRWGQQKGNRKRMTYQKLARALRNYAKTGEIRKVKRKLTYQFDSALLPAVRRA", "procedure,_shortened": "as §1"}, "ELK3": {"target": "T6, ELK3 (Homo sapiens, UniProt P41970 1-407)", "T6 sequence": "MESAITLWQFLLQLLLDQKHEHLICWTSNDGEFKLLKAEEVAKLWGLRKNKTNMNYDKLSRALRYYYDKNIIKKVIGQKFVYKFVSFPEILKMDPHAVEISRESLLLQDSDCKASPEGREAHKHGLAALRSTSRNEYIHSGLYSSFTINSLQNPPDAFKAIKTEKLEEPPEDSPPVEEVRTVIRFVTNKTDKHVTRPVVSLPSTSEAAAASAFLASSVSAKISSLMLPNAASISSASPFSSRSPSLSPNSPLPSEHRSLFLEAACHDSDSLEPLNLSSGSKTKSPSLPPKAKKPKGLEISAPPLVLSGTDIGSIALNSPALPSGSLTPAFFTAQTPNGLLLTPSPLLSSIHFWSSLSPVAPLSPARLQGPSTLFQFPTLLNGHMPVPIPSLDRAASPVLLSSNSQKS", "procedure,_shortened": "as §1"}}}
{"sequence": "TCTCTT", "values": [{"measurement": "binding signal", "setting": "FLI1", "value": "1.52 fold enrichment (6-mer frequency, TF over GST control)"}, {"measurement": "binding signal", "setting": "ELK1", "value": "1.34 fold enrichment (6-mer frequency, TF over GST control)"}, {"measurement": "binding signal", "setting": "GABPA", "value": "1.45 fold enrichment (6-mer frequency, TF over GST control)"}, {"measurement": "binding signal", "setting": "ERG", "value": "1.27 fold enrichment (6-mer frequency, TF over GST control)"}, {"measurement": "binding signal", "setting": "ELF1", "value": "1.47 fold enrichment (6-mer frequency, TF over GST control)"}, {"measurement": "binding signal", "setting": "EHF", "value": "1.41 fold enrichment (6-mer frequency, TF over GST control)"}, {"measurement": "binding signal", "setting": "SPI1", "value": "1.32 fold enrichment (6-mer frequency, TF over GST control)"}, {"measurement": "binding signal", "setting": "SPIB", "value": "1.38 fold enrichment (6-mer frequency, TF over GST control)"}, {"measurement": "binding signal", "setting": "ELK3", "value": "1.31 fold enrichment (6-mer frequency, TF over GST control)"}]}
